Columns and labels:
Test in all cases: log2 ratio of Biotin-Ahx-Ub-VS probe labelling (fragment/DMSO); higher = less target engagement (more negative = stronger competition), active = hit call of the paper (q ≤ 0.05, log2 ratio ≤ -1)
Conditions in all cases: compound concentration: 200 uM; treatment time: 3 h
USP9X = USP9X (UniProt Q93008)
Procedure, shortened: (§1)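 HEK293T lysate (495 µg per sample, in Tris/CHAPS/IGEPAL buffer with protease inhibitors) was treated in triplicate with fragment at 200 µM or with DMSO for 3 h. It was then treated with Biotin-Ahx-Ub-VS (0.5 µM final) for 1 h. Labelled DUBs were NeutrAvidin-enriched, digested with LysC and trypsin, and run by diaPASEF LC-MS/MS. Spectronaut label-free quantities were global-median-normalised. Values are average log2 ratios fragment/DMSO by unpaired t-test, using proteins with ≥2 unique peptides.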

UniProt O00487 = target: UniProt O00487
Chain of UniProt O00487 (O00487 whole entry): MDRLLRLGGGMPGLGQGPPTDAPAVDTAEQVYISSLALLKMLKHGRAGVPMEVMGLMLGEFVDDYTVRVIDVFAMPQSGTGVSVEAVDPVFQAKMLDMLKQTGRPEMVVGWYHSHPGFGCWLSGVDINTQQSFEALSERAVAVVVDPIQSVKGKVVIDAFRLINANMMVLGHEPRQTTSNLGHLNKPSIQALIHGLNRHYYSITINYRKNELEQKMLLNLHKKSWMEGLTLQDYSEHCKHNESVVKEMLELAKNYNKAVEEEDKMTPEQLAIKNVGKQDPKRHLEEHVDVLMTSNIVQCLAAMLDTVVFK
Procedure, shortened: as §1

UniProt O00507 = target: UniProt O00507
Chain of UniProt O00507 (O00507 whole entry): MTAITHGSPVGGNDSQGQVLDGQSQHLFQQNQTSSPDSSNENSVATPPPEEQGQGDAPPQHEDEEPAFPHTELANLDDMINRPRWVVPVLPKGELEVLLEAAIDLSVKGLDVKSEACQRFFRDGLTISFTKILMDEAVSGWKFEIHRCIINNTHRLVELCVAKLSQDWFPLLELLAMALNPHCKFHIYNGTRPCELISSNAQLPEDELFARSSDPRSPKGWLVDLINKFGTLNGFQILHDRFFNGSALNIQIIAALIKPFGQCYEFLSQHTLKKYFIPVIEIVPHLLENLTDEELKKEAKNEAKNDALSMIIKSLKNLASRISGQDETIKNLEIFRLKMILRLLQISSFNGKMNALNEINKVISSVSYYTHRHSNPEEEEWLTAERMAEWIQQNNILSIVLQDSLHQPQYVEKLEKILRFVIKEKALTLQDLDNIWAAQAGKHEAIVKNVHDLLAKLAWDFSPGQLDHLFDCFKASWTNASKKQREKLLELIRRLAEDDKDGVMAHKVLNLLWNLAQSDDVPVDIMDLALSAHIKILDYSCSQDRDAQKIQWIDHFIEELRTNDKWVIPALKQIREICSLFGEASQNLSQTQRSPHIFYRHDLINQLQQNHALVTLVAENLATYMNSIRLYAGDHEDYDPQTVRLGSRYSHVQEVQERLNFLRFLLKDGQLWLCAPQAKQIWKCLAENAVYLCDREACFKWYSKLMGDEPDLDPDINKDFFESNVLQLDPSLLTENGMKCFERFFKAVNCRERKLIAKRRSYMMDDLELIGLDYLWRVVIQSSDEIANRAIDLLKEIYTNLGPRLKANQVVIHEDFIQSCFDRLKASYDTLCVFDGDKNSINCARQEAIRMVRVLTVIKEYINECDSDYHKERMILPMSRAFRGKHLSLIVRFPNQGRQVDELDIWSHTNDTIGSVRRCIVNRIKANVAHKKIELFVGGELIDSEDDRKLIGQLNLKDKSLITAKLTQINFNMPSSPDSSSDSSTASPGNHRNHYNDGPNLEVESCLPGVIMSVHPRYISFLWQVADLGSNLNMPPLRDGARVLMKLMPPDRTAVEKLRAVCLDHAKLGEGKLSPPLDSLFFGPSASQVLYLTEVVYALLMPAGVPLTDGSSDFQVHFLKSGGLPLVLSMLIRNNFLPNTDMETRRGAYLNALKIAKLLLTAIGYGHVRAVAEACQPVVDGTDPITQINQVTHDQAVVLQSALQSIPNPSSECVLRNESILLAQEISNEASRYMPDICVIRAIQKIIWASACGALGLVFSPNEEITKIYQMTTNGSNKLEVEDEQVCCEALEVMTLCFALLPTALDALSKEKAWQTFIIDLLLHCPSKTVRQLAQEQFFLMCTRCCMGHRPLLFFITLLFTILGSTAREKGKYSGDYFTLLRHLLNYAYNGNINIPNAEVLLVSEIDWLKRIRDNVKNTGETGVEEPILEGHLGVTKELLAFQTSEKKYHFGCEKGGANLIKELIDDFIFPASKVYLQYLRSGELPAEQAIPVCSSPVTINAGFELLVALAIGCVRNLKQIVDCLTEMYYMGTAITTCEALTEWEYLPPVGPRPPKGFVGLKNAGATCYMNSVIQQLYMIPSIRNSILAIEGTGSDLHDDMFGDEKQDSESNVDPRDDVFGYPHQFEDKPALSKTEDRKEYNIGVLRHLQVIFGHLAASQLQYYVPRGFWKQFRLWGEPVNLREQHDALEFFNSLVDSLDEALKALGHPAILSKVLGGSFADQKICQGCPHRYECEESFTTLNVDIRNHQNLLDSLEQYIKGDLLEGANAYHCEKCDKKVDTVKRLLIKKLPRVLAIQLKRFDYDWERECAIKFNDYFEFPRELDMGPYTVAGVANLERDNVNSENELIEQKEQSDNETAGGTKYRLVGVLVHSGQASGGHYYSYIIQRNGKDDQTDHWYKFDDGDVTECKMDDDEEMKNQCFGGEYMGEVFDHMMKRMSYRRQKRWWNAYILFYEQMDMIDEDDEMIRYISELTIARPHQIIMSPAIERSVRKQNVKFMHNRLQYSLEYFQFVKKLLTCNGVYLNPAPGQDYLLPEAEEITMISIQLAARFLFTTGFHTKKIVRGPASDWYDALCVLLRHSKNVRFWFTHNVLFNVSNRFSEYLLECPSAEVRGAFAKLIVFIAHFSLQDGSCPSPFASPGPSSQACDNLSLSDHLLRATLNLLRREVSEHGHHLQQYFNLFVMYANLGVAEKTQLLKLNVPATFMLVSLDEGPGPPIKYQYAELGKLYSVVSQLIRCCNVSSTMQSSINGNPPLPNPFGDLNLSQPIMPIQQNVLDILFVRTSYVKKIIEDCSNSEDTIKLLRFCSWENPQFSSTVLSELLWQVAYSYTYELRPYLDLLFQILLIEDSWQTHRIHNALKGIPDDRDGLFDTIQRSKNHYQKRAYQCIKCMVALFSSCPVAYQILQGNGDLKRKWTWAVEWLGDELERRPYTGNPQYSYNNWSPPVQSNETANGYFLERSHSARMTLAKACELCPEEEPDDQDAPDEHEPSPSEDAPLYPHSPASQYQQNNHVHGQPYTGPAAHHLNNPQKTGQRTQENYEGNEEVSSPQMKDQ
Procedure, shortened: as §1

UniProt P51784 = target: UniProt P51784
Chain of UniProt P51784 (P51784 whole entry): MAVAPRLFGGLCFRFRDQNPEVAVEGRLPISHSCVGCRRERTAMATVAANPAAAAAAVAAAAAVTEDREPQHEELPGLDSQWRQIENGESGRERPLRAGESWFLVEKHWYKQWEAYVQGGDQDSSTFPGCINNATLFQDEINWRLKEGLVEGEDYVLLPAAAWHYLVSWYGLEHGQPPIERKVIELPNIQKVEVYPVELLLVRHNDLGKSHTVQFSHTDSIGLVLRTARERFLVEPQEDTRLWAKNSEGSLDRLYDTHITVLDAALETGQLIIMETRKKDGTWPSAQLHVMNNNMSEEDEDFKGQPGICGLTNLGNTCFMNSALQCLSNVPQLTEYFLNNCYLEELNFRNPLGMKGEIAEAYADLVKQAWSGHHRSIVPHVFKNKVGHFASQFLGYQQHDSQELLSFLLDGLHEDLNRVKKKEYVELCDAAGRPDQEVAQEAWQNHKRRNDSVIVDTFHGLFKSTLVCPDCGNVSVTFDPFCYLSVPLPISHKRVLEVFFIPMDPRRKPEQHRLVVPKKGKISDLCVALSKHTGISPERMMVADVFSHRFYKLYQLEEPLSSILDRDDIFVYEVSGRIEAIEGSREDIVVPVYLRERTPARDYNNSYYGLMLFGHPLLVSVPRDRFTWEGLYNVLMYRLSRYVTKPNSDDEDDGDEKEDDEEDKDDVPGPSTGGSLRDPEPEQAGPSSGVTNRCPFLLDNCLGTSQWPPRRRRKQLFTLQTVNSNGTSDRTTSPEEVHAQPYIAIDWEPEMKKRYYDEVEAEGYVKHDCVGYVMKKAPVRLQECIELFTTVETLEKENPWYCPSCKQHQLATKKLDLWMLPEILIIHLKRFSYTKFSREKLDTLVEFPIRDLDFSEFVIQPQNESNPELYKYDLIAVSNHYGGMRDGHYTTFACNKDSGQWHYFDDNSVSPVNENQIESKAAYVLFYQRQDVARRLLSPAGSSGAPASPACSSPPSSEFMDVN
Procedure, shortened: as §1

UniProt Q5T2D3 = target: T1, UniProt Q5T2D3
T1 sequence (whole entry): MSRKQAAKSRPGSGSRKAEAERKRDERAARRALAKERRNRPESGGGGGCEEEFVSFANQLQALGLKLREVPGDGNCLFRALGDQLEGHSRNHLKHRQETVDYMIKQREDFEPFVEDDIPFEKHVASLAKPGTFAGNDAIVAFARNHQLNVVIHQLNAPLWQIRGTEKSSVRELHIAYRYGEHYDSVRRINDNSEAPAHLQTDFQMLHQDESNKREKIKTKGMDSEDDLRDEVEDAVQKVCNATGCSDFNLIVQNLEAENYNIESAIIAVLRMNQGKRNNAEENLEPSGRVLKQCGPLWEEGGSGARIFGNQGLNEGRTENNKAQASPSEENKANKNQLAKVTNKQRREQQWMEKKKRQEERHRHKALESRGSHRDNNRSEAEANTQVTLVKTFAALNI
Procedure, shortened: as §1

UniProt Q8TE49 = target: T2, UniProt Q8TE49
T2 sequence (whole entry): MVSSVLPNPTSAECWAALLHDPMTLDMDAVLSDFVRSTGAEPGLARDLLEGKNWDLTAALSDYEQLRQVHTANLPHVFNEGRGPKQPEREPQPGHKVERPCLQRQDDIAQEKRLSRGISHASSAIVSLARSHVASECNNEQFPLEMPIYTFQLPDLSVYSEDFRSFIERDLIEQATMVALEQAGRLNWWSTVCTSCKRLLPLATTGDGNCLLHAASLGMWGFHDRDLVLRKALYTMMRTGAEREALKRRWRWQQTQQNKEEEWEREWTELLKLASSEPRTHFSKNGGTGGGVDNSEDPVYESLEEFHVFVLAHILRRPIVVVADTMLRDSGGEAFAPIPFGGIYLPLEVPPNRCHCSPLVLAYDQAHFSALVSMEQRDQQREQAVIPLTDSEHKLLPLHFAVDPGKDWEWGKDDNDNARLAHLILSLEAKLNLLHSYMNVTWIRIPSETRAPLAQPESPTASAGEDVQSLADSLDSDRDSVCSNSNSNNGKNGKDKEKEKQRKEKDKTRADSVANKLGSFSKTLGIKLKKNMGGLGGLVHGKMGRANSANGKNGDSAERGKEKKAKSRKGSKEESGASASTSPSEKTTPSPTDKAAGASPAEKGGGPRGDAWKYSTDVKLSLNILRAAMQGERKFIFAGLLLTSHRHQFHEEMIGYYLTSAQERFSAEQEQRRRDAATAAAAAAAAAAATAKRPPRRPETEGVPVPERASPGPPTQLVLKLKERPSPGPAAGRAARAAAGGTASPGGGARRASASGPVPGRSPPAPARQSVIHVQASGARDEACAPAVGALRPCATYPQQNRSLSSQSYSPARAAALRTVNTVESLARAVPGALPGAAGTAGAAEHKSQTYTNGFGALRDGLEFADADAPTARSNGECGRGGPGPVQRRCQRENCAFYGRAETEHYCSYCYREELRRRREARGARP
Procedure, shortened: as §1

UniProt Q9P2H5 = target: T3, UniProt Q9P2H5
T3 sequence (whole entry): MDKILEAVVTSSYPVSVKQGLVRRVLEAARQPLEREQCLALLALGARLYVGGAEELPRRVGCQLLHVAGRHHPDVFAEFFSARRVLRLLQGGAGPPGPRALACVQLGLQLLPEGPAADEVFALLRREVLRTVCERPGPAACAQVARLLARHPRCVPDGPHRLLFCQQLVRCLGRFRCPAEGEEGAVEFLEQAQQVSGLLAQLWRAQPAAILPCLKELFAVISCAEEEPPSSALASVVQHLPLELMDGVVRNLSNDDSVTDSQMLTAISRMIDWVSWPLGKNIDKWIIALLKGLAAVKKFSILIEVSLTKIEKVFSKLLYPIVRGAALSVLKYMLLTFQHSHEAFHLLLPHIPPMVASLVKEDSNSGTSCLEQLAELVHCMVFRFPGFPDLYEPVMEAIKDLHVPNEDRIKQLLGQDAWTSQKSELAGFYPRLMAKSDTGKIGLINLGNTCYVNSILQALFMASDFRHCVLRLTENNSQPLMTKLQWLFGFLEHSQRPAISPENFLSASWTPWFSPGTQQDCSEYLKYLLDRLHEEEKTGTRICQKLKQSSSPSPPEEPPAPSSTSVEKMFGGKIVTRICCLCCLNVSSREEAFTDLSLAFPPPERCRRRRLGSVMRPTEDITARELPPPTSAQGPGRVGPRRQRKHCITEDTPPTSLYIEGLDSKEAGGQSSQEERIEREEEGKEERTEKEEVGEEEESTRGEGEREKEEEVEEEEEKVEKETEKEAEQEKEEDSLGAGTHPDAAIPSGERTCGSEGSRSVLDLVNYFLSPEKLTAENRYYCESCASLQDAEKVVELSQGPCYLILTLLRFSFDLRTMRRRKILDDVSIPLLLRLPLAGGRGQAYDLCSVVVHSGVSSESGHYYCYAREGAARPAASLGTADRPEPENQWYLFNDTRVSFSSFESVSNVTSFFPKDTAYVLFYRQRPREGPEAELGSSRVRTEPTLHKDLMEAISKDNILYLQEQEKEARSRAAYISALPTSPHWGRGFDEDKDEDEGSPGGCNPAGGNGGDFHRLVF
Procedure, shortened: as §1

UniProt Q9UGI0 = target: T4, UniProt Q9UGI0
T4 sequence (whole entry): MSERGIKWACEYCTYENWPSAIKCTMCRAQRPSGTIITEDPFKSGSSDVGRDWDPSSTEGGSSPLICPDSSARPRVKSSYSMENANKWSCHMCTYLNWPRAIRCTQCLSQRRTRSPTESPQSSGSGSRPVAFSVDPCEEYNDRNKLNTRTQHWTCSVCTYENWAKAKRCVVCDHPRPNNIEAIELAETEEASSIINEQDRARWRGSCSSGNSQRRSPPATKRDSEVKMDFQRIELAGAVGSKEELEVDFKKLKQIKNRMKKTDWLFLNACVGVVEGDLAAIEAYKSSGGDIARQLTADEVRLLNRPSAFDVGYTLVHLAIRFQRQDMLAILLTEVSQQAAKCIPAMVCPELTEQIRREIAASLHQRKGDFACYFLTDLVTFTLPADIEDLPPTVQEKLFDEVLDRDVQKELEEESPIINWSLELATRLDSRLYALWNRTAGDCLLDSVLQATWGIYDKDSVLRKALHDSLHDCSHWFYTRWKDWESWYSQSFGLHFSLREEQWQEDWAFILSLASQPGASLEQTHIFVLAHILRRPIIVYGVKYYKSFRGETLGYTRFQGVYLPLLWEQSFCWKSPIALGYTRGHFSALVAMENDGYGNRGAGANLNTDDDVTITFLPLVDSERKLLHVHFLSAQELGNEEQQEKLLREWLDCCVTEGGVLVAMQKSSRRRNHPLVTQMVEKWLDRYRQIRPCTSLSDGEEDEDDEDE
Procedure, shortened: as §1

YOD1 = target: T5, YOD1 (UniProt Q5VVQ6)
T5 sequence (whole entry): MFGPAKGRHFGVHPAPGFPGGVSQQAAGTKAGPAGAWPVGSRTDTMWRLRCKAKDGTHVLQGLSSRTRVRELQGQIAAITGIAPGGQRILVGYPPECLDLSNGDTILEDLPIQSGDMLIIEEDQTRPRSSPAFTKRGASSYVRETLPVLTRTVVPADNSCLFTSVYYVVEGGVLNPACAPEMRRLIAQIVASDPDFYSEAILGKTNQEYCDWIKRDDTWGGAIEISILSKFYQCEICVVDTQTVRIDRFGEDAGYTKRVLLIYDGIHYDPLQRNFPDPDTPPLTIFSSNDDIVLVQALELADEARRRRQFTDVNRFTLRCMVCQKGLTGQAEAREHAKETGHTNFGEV
Procedure, shortened: as §1

Measured: log2 ratio of Biotin-Ahx-Ub-VS probe labelling

Cc1n[nH]c(=O)c2c(NC(=O)CCl)oc(C)c12
inactive: USP9X -0.056 | UniProt O00487 -0.0655 | UniProt O00507 0.347 | UniProt P51784 0.0686 | UniProt Q5T2D3 -0.674 | UniProt Q8TE49 -0.575 | UniProt Q9P2H5 -0.144 | UniProt Q9UGI0 0.264 | YOD1 0.238
